These results are taken from PubChem BioAssay (EPA / NIEHS).

Molecules are shown by their SMILES. Results filed as inconclusive are left out. The source made the active and inactive calls. How the source made its calls: active means hit-call score of the fitted dose curve at least 0.9, where 1 is the maximum; inconclusive means response in the unintended direction; inactive means score below 0.9.

Read-out in this test: alkyl and aryl transferase (GSTA2), GSTA2 (gene 2939)
Briefly: CLD_GSTA2_24hr: CellzDirect (CLD) Gene Expression Assay for alkyl and aryl transferase (GSTA2) at 24 hours (AID 2283693). On the procedure: CLD_24hr is a cell-based, multiplexed-readout assay that uses hepatocyte, a human liver primary cell, with measurements taken at 24 hours after chemical dosing in a 96-well plate.CLD_GSTA2_24hr is one of 16 assay component(s) measured or calculated from the CLD_24hr assay. It is designed to make measurements of mRNA induction, a form of inducible reporter, as detected with chemiluminescence signals by Quantitative Nuclease Protection Assay (qNPA) technology.Data from the assay component CLD_GSTA2_24hr was analyzed at the endpoint, CLD_GSTA2_24hr, in the positive analysis fitting direction relative to DMSO as the negative control and baseline of activity. Using a type of inducible reporter, gain-of-signal activity can be used to understand changes in the reporter gene as they relate to the gene GSTA2. Furthermore, this assay endpoint can be referred to as a primary readout. To generalize the intended target to other relatable targets, this assay endpoint is annotated to the transferase intended target family, where subfamily is alkyl and aryl transferase.
Human hepatocyte cultures were treated daily for two consecutive days with fresh dosing solutions containing appropriate concentrations of the 320 ToxCast chemicals (chemical identities were blinded to CellzDirect and other ToxCast collaborators), vehicle control (0.2% DMSO), and positive control inducers as summarized in Table 1. Due to the large number of treatment groups and chemicals examined, the ToxCast chemicals were divided into two groups (spanning two independent cultures of hepatocytes from separate donor preparations (Hu778: ToxCast plates 1 and 2; Hu776: ToxCast plates 3 and 4). Each preparation of human hepatocyte cultures was treated with respective vehicle control, medium only control, set of six positive controls/reference chemicals for the five hepatic receptor pathways, and a subset of eight of the ToxCast chemicals (indoxacarb, pyrithiobac-sodium, norflurazon, cyhalofop-butyl, methomyl, thiram, acetochlor, and propiconazole). These replicate data, coupled with internal replicates designed within the blinded ToxCast chemical library, provided additional data to evaluate interindividual differences between hepatocyte preparations and their potential impact on chemical profiles.Cell morphology and integrity were evaluated using phase-contrast microscopy as an indicator of hepatocyte cell health (Tyson & Green, 1987). Cultures for each treatment group (i.e., media, vehicle [0.2% DMSO], positive control inducers [multiple concentrations], and the ToxCast chemicals [multiple concentrations]) were observed and cell morphology was assessed relative to vehicle control cultures at each harvest time point (0, 6, 24, or 48 h). […] Images were evaluated at the conclusion of the study to assess changes in cell integrity and account for the effects of chemical exposure on uncharacteristic changes in concentration-dependent gene expression profiles. The results from these determinations of apparent cytotoxicity were annotated (yes/no) alongside the corresponding qNPA data for reference.At the conclusion of each treatment period, hepatocyte cultures (96-well) were washed with 1 volume of HBSS, lysed by addition of 25 ul ArrayPlate lysis buffer (HTG, Tucson, AZ), and 70 ul/well of Denaturation Oil, denatured by incubation at 95C for 10 min, and frozen at approximately -70C until analysis by nuclease protection assay (qNPA) (Roberts et al., 2007). For qNPA analysis, cell lysates were thawed at 50C for approximately 30 min, qNPA probes were added, and samples were incubated at 95C for 10 min to begin the detection process by denaturing the target RNA, dissociating the duplexes and secondary structure hybridization. At the conclusion of the hybridization period, S1 nuclease reagent was added to each sample to digest all nonprotected nucleotides at 50C for 60-90 min. […]
With `COP(=O)(OC)SCn1c(=O)oc2cc(Cl)cnc21`, the call was inactive.

On to `CNC(=O)ON=C(C)SC`, for which the compound was classed as inactive. As for `CCCCOC(=O)[C@@H](C)Oc1ccc(Oc2ccc(C#N)cc2F)cc1`, the entry is “inactive”. As for `CC(C1CC1)C(O)(Cn1cncn1)c1ccc(Cl)cc1` (stereo not given), the entry is “inactive”; as for `CCOP(=S)(Oc1cnc(C(C)(C)C)nc1)OC(C)C` (stereo not given), “inactive”. The value for `CCOP(=O)(OCC)Oc1cc(C)nc(C(C)C)n1` was “inactive”. As for `CCCOCC(=Nc1ccc(Cl)cc1C(F)(F)F)n1ccnc1`, the result was inactive.

In the case of `CCOP(=S)(OCC)OC(Cl)C(Cl)(Cl)Cl` (stereo not given), the compound was called inactive. As for `CC1=NNC(=O)N(/N=C/c2cccnc2)C1`, the entry is “inactive”; as for `CN(C)[C@@H]1C(=O)C(C(N)=O)=C(O)[C@@]2(O)C(=O)C3=C(O)c4c(O)cccc4[C@@](C)(O)[C@H]3[C@H](O)[C@@H]12`, “inactive”.

As for `CNC(=O)Oc1cccc2c1OC(C)(C)O2`, the compound was called inactive. Turning to `CSc1nc(NC(C)C)nc(NC(C)C)n1`, the result was inactive. For the compound `C[N+]1(C)CCCCC1`, the call was inactive.

As to `C#CCC1=C(C)C(OC(=O)C2C(C=C(C)C)C2(C)C)CC1=O` (stereo not given), the compound was called inactive. As for `CC(C)N(C(=O)SCC(Cl)=C(Cl)Cl)C(C)C`, the entry is “inactive”. As for `C[Si](Cn1cncn1)(c1ccc(F)cc1)c1ccc(F)cc1`, the entry is “inactive”; as for `S=C1NCCN1`, “inactive”. On to `Nc1c(Cl)cc([N+](=O)[O-])cc1Cl`, for which the outcome was inactive. As for `Nc1nc(N)nc(NC2CC2)n1`, the entry is “inactive”; as for `C=C(C)[C@H]1Cc2c(ccc3c2O[C@@H]2COc4cc(OC)c(OC)cc4[C@@H]2C3=O)O1`, “inactive”. As for `COc1cc(OC)nc(Sc2cccc(Cl)c2C(=O)O)n1`, the entry is “inactive”; as for `CCOP(=S)(OCC)Oc1ccc2c(C)c(Cl)c(=O)oc2c1`, “inactive”. The value for `CON=C(C(=O)OC)c1ccccc1CON=C(C)c1cccc(C(F)(F)F)c1` was “inactive”; that for `COP(=O)(OC)C(O)C(Cl)(Cl)Cl` (stereo not given) was “inactive”; that for `CCOP(=S)(OCC)SCCSCC` was “inactive”.

Take `CCNc1nc(Cl)nc(NC(C)(C)C#N)n1`: the outcome was inactive. As for `CNC(=O)ON=C(SC)C(=O)N(C)C`, the entry is “inactive”; as for `FC(F)C(F)(F)OCC(Cn1cncn1)c1ccc(Cl)cc1Cl` (stereo not given), “inactive”; as for `CC(C)[C@H](C(=O)O[C@H](C#N)c1cccc(Oc2ccccc2)c1)c1ccc(Cl)cc1`, “inactive”.

Take `CSc1nnc(C(C)(C)C)c(=O)n1N`: the call was inactive. `COc1ccc(C(=CC(=O)N2CCOCC2)c2ccc(Cl)cc2)cc1OC`: the compound was called inactive.

`CCOC(=O)CC(SP(=O)(OC)OC)C(=O)OCC` (stereo not given): the compound was classed as inactive. Consider `CCOP(=O)(NC(C)C)Oc1ccc(SC)c(C)c1` (stereo not given), for which the call was inactive. The value for `CCCCOC(=O)c1ccccc1C(=O)O` was “inactive”; that for `CCOP(=S)(OCC)Oc1cc(C)nc(C(C)C)n1` was “inactive”. As for `CCC(CC)Nc1c([N+](=O)[O-])cc(C)c(C)c1[N+](=O)[O-]`, the entry is “inactive”; as for `CCc1cnc(C2=NC(C)(C(C)C)C(=O)N2)c(C(=O)O)c1` (stereo not given), “inactive”; as for `N#CSCSC#N`, “inactive”. The value for `CCc1cccc(CC)c1N(COC)C(=O)CCl` was “inactive”; that for `CN(C)C(=O)Nc1cccc(C(F)(F)F)c1` was “inactive”.
